Source: PubChem BioAssay (EPA / NIEHS)
Calls of active or inactive are those of the source. The calls were made as follows: active = hit-call score of the fitted dose curve at least 0.9, where 1 is the maximum; inactive = score below 0.9.

Tests used:
[1] = read-out: CFLAR gene, CFLAR (gene 8837); assay: LTEA_HepaRG_CFLAR: Life Technologies and Expression Analysis (LTEA) Assay for CFLAR gene using HepaRG (AID 2283455); conditions: mRNA level, 48 h; actives raise or lower the signal
Outline: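 Transcript level by qRT-PCR (normalized to ACTB, GAPDH and POLR2A) after 48 h chemical exposure of HepaRG cells, top concentration 100 uM with half-log steps, 0.5% DMSO vehicle, duplicates; fitted bidirectionally against DMSO baseline.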

[2] = read-out: Forkhead box O1 (FOXO1), FOXO1 (gene 2308); assay: LTEA_HepaRG_FOXO1: Life Technologies and Expression Analysis (LTEA) Assay for Forkhead box O1 (FOXO1) using HepaRG (AID 2283456); conditions: mRNA level, 48 h; actives raise or lower the signal
Outline: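 FOXO1 transcript quantified by qRT-PCR after 48 h chemical exposure (top 100 uM, half-log steps, 0.5% DMSO) of HepaRG cells, housekeeping-normalized (ACTB/GAPDH/POLR2A). Changes fitted in both directions relative to vehicle.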

[3] = read-out: growth arrest and DNA damage 45 (GADD45A), GADD45A (gene 1647); assay: LTEA_HepaRG_GADD45A: Life Technologies and Expression Analysis (LTEA) Assay for growth arrest and DNA damage 45 (GADD45A) using HepaRG (AID 2283458); conditions: mRNA level, 48 h; actives raise or lower the signal
Outline: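 HepaRG, 48 h exposure, 8 conc. (top 100 uM, half-log steps), 0.5% DMSO vehicle, duplicates. Read-out: qRT-PCR mRNA level, housekeeping-normalized (ACTB/GAPDH/POLR2A). Curves fit bidirectionally vs DMSO baseline.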

[4] = read-out: Forkhead box O3 (FOXO3), FOXO3 (gene 2309); assay: LTEA_HepaRG_FOXO3: Life Technologies and Expression Analysis (LTEA) Assay for Forkhead box O3 (FOXO3) using HepaRG (AID 2283459); conditions: mRNA level, 48 h; actives raise or lower the signal
Outline: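 FOXO3 transcript measured by qRT-PCR (normalized to ACTB, GAPDH, POLR2A) after 48 h exposure of HepaRG cells in serum-free induction medium. Duplicates, eight half-log concentrations up to 100 uM, 0.5% DMSO; gain or loss fitted against DMSO.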

[5] = read-out: ABC Transporter (ABCB1), ABCB1 (gene 5243); assay: LTEA_HepaRG_ABCB1: Life Technologies and Expression Analysis (LTEA) Assay for ABC Transporter (ABCB1) using HepaRG (AID 2283460); conditions: mRNA level, 48 h; actives raise or lower the signal
Outline: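 ABCB1 transcript level measured by TaqMan qRT-PCR against three housekeeping genes after 48 h chemical exposure of differentiated HepaRG cells. Top concentration 100 uM, half-log steps, eight points, 0.5% DMSO vehicle; bidirectional fit relative to DMSO.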

[6] = read-out: growth arrest and DNA damage 45 (GADD45B), GADD45B (gene 4616); assay: LTEA_HepaRG_GADD45B: Life Technologies and Expression Analysis (LTEA) Assay for growth arrest and DNA damage 45 (GADD45B) using HepaRG (AID 2283461); conditions: mRNA level, 48 h; actives raise or lower the signal
Outline: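 Human HepaRG monolayers receive chemicals for 48 h at eight half-log concentrations, highest 100 uM, in 0.5% DMSO. Expression is measured by TaqMan qRT-PCR and normalized to ACTB, GAPDH and POLR2A.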

[7] = read-out: ABC Transporter (ABCC3), ABCC3 (gene 8714); assay: LTEA_HepaRG_ABCC3: Life Technologies and Expression Analysis (LTEA) Assay for ABC Transporter (ABCC3) using HepaRG (AID 2283462); conditions: mRNA level, 48 h; actives raise or lower the signal
Outline: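 Transcriptional change of ABCC3 in HepaRG after 48 h treatment, determined by qRT-PCR normalized to endogenous controls. Concentrations spanned eight half-log steps to 100 uM in 0.5% DMSO.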

[8] = read-out: ABC Transporter (ABCC2), ABCC2 (gene 1244); assay: LTEA_HepaRG_ABCC2: Life Technologies and Expression Analysis (LTEA) Assay for ABC Transporter (ABCC2) using HepaRG (AID 2283464); conditions: mRNA level, 48 h; actives raise or lower the signal
Outline: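 After plating and 48 h culture, HepaRG medium is replaced with serum-free induction medium and chemicals are added (8 concentrations, max 100 uM, 0.5% DMSO) for 48 h. Total RNA then undergoes qRT-PCR for ABCC2 with housekeeping normalization.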

[9] = read-out: ABC Transporter (ABCB11), ABCB11 (gene 8647); assay: LTEA_HepaRG_ABCB11: Life Technologies and Expression Analysis (LTEA) Assay for ABC Transporter (ABCB11) using HepaRG (AID 2283463); conditions: mRNA level, 48 h; actives raise or lower the signal
Outline: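 ABCB11 transcript levels quantified by TaqMan qRT-PCR against three housekeeping genes after 48 h chemical exposure of HepaRG cultures. Concentrations up to 100 uM in half-log steps, 0.5% DMSO vehicle; both induction and suppression scored.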

[10] = CEETOX_H295R_TESTO: CeeTox H295R High-throughput Steroidogenesis Assay for Testosterone (TESTO) (AID 2283457); conditions: actives raise or lower the signal
Outline: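 Steroidogenesis in H295R cells following OECD 456 with minor changes; 48 h exposure. Medium testosterone by HPLC-MS/MS, DMSO as baseline, with MTT viability run in parallel.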

Measured: AC50

CCCCCCCC[Si](OCC)(OCC)OCC
not listed: [9] | [10]
inactive: all other assays above

Cc1cc2c(cc1C(F)(F)F)N(C(=O)Nc1ccc(Oc3cccnc3C)nc1)CC2
active: [1] 72.6 µM | [2] 80.9 µM | [3] 78.1 µM | [7] 11.6 µM
inactive: [4] | [5] | [6] | [8]

CN1C(=O)CC[C@H]1c1cccnc1
not listed: [10]
inactive: all other assays above

CCCCOC(=O)c1ccc(O)cc1
not listed: [1] | [9]
inactive: all other assays above

O=C(O)c1ccccc1C(=O)OCc1ccccc1
not listed: [10]
inactive: all other assays above

CCOC(=O)O[C@H](C)OC(=O)c1ccc2c(c1)cc(C(=O)NC1CCN(C(C)C)CC1)n2Cc1cc(-c2ccc(Cl)s2)on1
not listed: [9] | [10]
inactive: all other assays above

Cc1cc(F)ccc1-c1cc(N2CC[C@@H](O)[C@H]2CO)ncc1N(C)C(=O)C(C)(C)c1cc(C(F)(F)F)cc(C(F)(F)F)c1
inactive: [2] | [3] | [4] | [7]
active: [1] 75.7 µM | [5] 10.3 µM | [6] 76 µM | [8] 70.7 µM

O=C(O)Cc1cc(I)c(Oc2ccc(O)c(I)c2)c(I)c1
active: [2] 50 µM | [3] 94.5 µM | [6] 50 µM | [9] 20.2 µM
not listed: [10]
inactive: all other assays above

O=c1ccc2ccccc2o1
not listed: [9] | [10]
inactive: all other assays above

CCCCCCCCOc1ccc(C(=O)c2ccccc2)c(O)c1
not listed: [10]
inactive: all other assays above

CN1C(=O)N(c2ccccc2Br)Cc2cnc(Nc3ccc4c(c3)OCC(CO)O4)nc21 (stereo not drawn)
active: [2] 39.2 µM | [3] 0.0221 µM | [5] 89.9 µM | [6] 81.6 µM | [7] 28.6 µM | [9] 80.3 µM | [8] 77.1 µM
inactive: [1] | [4]

CC/C(=C(/CC)c1ccc(O)cc1)c1ccc(O)cc1
active: [1] 50 µM | [2] 74.8 µM | [4] 76.9 µM | [5] 82.2 µM | [6] 68.8 µM | [8] 78 µM
inactive: [3] | [7]

Oc1ccccc1
not listed: [10]
inactive: all other assays above

Cc1ncc(CO)c(CO)c1O
inactive: [1] | [2] | [4] | [5] | [6] | [7]

O=CCCCC=O
not listed: [9] | [10]
inactive: all other assays above

OC12N=C(c3ccccc3)SC1Cc1cc(Cl)ccc12 (stereo not drawn)
inactive: [2] | [3] | [8]
active: [1] 5 µM | [4] 4.85 µM | [5] 17 µM | [6] 3.34 µM | [7] 21 µM

CCN(Cc1cccnc1)C(=O)c1cccc(Cl)c1[C@]1(C)C(=O)N(Cc2ccc(OC)cc2OC)c2ccc(Cl)cc21
active: [3] 18.1 µM | [4] 8.39 µM
not listed: [9] | [10]
inactive: all other assays above

O=C=NCCCCCCN=C=O
not listed: [9] | [10]
inactive: all other assays above
